Reference: PubChem BioAssay (NCATS)
Results filed as inconclusive are left out. Active and inactive are the calls of the source. Calls come from the whole dose curve; as a rule, active = well fitted curve in the direction sought with a large enough effect; inconclusive = small, poorly fitted or top-dose-only effect, or another doubt; inactive = no such curve, though single readings can be large or run the other way.

Target: Glucagon-like peptide 1 receptor (Homo sapiens) (UniProt P43220)
Test: qHTS of GLP-1 Receptor Agonists: LOPAC Validation (AID 624148);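 note: luminescence from a luciferase reporter switched on by cAMP; higher luminescence signal means agonism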
Conditions: GLP-1R agonist cell assay; series mostly up to 46.1 µM
Method in brief: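 Agonism scored as increased luciferase luminescence driven by cAMP in HEK293 clones carrying GLP-1R. Cells settled 12 hours, received compound for 4-6 hr at 37 deg C, 5% CO2, and were read after 12 min detection reagent at RT.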

Sequence of Glucagon-like peptide 1 receptor (Homo sapiens) (P43220 whole entry, looked up): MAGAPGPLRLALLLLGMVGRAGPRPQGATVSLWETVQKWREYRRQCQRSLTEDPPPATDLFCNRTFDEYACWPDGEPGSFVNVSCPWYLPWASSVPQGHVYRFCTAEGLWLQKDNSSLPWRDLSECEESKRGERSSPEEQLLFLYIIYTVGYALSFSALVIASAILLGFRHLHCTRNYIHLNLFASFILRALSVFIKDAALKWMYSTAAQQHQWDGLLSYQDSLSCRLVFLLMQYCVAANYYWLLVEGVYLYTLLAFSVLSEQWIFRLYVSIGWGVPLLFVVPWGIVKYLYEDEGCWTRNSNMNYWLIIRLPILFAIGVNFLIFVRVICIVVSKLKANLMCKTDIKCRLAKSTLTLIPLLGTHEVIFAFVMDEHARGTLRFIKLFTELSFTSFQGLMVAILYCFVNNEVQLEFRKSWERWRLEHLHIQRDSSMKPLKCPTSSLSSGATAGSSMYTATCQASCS

SMILES | outcome
COc1ccccc1N1CCN(CCCCNS(=O)(=O)c2cccc3c(N(C)C)cccc23)CC1 | inactive
CC(C)ON([C@@H](C(=O)NO)C(C)C)S(=O)(=O)c1ccc(-c2ccccc2)cc1 | inactive
CC(C)NCC(O)COc1cccc2ccccc12 (stereo not given) | inactive
O=C(O)CC1CCCc2ccccc2C1O (stereo not given) | inactive
CC(=O)/C=C1\C(=O)N(C)c2ccccc21 | inactive
CCCCCCCCCCCCCCCCCC(=O)NCC(COP(=O)([O-])OCC[N+](C)(C)C)OCC (stereo not given) | inactive
Cc1ccc(S(=O)(=O)/C=C/C#N)cc1 | inactive
OCC1O[C@H]([S-])[C@H](O)[C@@H](O)[C@@H]1O.[Au+] (stereo not given in full) | inactive
N.N.N.N.N.N.N.N.N.N.N.N.N.N.O.O.[Ru+4].[Ru+5].[Ru+5] | inactive
NC(=S)NCCC[C@H](N)C(=O)O | inactive
CC12C(=O)OC(=O)C1(C)C1CCC2O1 (stereo not given) | inactive
CN1CCc2cccc3c2C1Cc1ccc(O)c(O)c1-3 (stereo not given) | inactive
O=C1C(SCCO)=C(SCCO)C(=O)c2ccccc21 | inactive
O=C1/C(=C/c2ccsc2)CC/C1=C\c1cccs1 | inactive
N#C/C(=C\c1ccc(O)c(O)c1)C(=O)c1ccc(O)c(O)c1 | inactive
N.N.O=C(O)C1(C(=O)O)CCC1.[Pt] | inactive
Oc1ccc(C2CNCc3sccc32)cc1O (stereo not given) | inactive
N#C/C(=C\c1ccc(-c2cc(Cl)ccc2Cl)o1)C(=O)Nc1cccc2ncccc12 | inactive
CCOC(=O)N1CCN(/[N+]([O-])=N/Oc2ccc([N+](=O)[O-])cc2[N+](=O)[O-])CC1 | inactive
CC(C)(C)c1ccc(S(=O)(=O)/C=C/C#N)cc1 | inactive
